Measured values from PubChem BioAssay (Tox21).
Records with an inconclusive call do not appear. Calls of active or inactive are those of the source. Unless noted, calls come from the whole dose curve.

Columns and labels:
[1] = Nuclear factor erythroid 2-related factor 2/antioxidant responsive element (Nrf2/ARE) small molecule agonists: qHTS cell viability counter screen in human keratinocytes (AID 1919968; active = well fitted curve in the direction sought with a large enough effect in the repeat runs; an effect the other way counts as inactive or inconclusive; note: nearly all actives have a fitted effect of over 55% in size)
Method in brief: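 CellTiter-Fluor fluorescence, read 1 h after reagent, gave viability in the same wells as the ARE-luciferase assay. KeratinoSens cells (1,500/well) had 23 h compound exposure at 37 C/5% CO2 following 5 h plating.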

[2] = Nuclear factor erythroid 2-related factor 2/antioxidant responsive element (Nrf2/ARE) small molecule agonists: luciferase reporter gene qHTS assay in human keratinocytes (AID 1919969); note: nearly all actives have a fitted effect of over 35% in size; note: potency is the fitted concentration of half-maximal effect
[3] = biological target: Gonadotropin-releasing hormone receptor (Homo sapiens) (UniProt P30968); assay: Human gonadotropin-releasing hormone receptor (GnRHR) small molecule agonists, calcium flux assay in GnRHR-HEK293 cells (AID 1920063); note: nearly all actives have a fitted effect of over 35% in size
Gonadotropin-releasing hormone receptor (Homo sapiens), sequence (P30968 whole entry, looked up): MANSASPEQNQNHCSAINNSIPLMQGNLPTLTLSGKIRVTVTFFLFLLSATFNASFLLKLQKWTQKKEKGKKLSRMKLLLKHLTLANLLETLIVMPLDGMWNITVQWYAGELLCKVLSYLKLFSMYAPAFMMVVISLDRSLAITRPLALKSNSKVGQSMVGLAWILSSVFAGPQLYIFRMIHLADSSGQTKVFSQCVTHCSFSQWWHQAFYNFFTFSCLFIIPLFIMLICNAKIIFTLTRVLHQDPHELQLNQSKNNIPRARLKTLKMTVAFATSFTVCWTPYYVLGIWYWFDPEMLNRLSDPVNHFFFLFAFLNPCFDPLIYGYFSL
Method in brief: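 Agonist mode: compounds at 15 concentrations, in triplicate, went onto calcium dye-loaded GnRHR-HEK293 cells. Intracellular calcium was then followed as 480/540 nm fluorescence at 1 s intervals over 3 min.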

[4] = biological target: KiSS-1 receptor (Homo sapiens) (UniProt Q969F8); assay: Human kisspeptin (KISS1R) small molecule agonists, calcium flux assay in KISS1R-HEK293 cells (AID 1920064; active = well fitted curve in the direction sought with a large enough effect in the repeat runs; an effect the other way counts as inactive or inconclusive)
KiSS-1 receptor (Homo sapiens), sequence (Q969F8 whole entry, looked up): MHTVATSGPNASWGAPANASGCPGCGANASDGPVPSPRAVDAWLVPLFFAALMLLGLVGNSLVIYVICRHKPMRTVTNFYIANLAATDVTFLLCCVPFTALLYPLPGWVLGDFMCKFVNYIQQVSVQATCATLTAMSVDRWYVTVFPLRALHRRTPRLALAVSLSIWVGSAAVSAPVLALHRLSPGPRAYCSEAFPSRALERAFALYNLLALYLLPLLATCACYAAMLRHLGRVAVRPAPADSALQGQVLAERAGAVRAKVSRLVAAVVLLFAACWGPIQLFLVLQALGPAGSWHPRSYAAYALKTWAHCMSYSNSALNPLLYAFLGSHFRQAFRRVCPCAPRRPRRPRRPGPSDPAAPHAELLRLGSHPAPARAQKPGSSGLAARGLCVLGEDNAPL
Method in brief: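 Agonist mode: intracellular calcium rise tracked at 1 s intervals over 3 min (480/540 nm) immediately after compound addition to dye-loaded KISS1R-HEK293 stable cells. Each compound tested at 15 concentrations in triplicate.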

[5] = G protein-coupled receptor (GPCR) small molecule agonists, calcium flux assay: HEK293 wild type cell line counter screen (AID 1920065)
Method in brief: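 Calcium flux counter screen: compound added in agonist mode at 15 concentrations in triplicate to dye-loaded parental HEK293 cells. Fluorescence (480/540) read kinetically for 3 min; ATP served as positive control.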

[6] = p53 small molecule agonists, cell-based qHTS assay with human liver microsomes (AID 1963577)
Method in brief: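 Fluorescence of the beta-lactamase reporter in p53RE-bla cells, detected with LiveBLAzer substrate (2 h, room temperature, dark), served as the read-out after 16 h compound exposure at 37 C with human liver microsomes and NADPH, each 0.5 mg/mL final.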

[7] = p53 small molecule agonists, cell-based qHTS assay with rat liver microsomes (AID 1963578)
Method in brief: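 Cells carrying a p53 response element–beta-lactamase reporter were plated and rested 5 h, then dosed with compound in DMSO plus rat liver microsomes and NADPH, each at 0.5 mg/mL final. After 16 h at 37 C, LiveBLAzer substrate was added for 2 h.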

[8] = p53 small molecule agonists, cell-based qHTS assay with human liver microsomes: qHTS cell viability counter screen (AID 1963579); note: nearly all actives have a fitted effect of over 45% in size
Method in brief: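 Cytotoxicity counter screen: p53RE-bla, 4,000 cells/well; 5 h settle, 37 C/5% CO2; cpd + HLM 0.5 mg/mL + NADPH 0.5 mg/mL (final); 16 h, 37 C; CellTiter-Glo, 30 min RT, luminescence.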

[9] = p53 small molecule agonists, cell-based qHTS assay with rat liver microsomes: qHTS cell viability counter screen (AID 1963580); note: nearly all actives have a fitted effect of over 45% in size
Method in brief: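 Rat liver microsome (0.5 mg/mL final) and NADPH (0.5 mg/mL final) co-incubation with compounds for 16 h at 37 C on HCT-116 p53RE-bla cells; cytotoxicity taken from intracellular ATP luminescence.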

[10] = p53 small molecule agonists, cell-based qHTS assay: qHTS cell viability counter screen (AID 1963581); note: nearly all actives have a fitted effect of over 45% in size
Method in brief: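 Counter screen read by CellTiter-Glo luminescence (ATP content, 30 min at room temperature), run in the same wells as the beta-lactamase reporter read. HCT-116 p53RE-bla cells saw compounds for 16 h at 37 C.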

[11] = p53 small molecule agonists, cell-based qHTS assay (AID 1963582; active = well fitted activation curve with a large enough effect in the signal ratio in the repeat runs, not every such curve was filed as active; the % refers to the signal ratio)
Method in brief: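 Read-out is beta-lactamase FRET fluorescence after 2 h at room temperature with LiveBLAzer B/G substrate. p53 response element-bla cells were treated 16 h at 37 C with compounds in DMSO, added 5 h after seeding.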

[12] = biological target: 5-hydroxytryptamine receptor 2A (Homo sapiens) (UniProt P28223); assay: 5-hydroxytryptamine receptor 2A (HTR2A) small molecule agonists, cell-based qHTS assay (AID 1963587); note: nearly all actives have a fitted effect of over 30% in size
5-hydroxytryptamine receptor 2A (Homo sapiens), sequence (P28223 whole entry, looked up): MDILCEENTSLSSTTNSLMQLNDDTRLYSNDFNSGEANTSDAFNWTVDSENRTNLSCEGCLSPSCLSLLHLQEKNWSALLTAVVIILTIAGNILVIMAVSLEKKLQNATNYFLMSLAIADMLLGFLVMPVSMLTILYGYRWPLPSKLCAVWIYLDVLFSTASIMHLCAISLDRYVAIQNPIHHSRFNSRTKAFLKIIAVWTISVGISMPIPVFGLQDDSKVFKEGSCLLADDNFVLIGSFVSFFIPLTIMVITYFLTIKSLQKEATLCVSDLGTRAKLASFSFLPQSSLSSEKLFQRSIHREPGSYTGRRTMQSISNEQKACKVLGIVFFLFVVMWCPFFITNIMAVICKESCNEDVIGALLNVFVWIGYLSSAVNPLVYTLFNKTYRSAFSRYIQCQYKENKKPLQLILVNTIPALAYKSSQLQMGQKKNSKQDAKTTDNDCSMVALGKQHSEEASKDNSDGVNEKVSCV
Method in brief: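 Kinetic calcium-flux fluorescence (2 min, 1 sec intervals) after compound addition in agonist mode. HTR2A-CHO cells were cultured 18 h, then dye-loaded 1 h at 37 C.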

[13] = biological target: Muscarinic acetylcholine receptor M1 (Homo sapiens) (UniProt P11229); assay: Cholinergic receptor muscarinic 1 (CHRM1) small molecule antagonists, cell-based qHTS assay (AID 1963588); note: nearly all actives have a fitted effect of over 40% in size; note: potency is the fitted concentration of half-maximal effect
Muscarinic acetylcholine receptor M1 (Homo sapiens), sequence (P11229 whole entry, looked up): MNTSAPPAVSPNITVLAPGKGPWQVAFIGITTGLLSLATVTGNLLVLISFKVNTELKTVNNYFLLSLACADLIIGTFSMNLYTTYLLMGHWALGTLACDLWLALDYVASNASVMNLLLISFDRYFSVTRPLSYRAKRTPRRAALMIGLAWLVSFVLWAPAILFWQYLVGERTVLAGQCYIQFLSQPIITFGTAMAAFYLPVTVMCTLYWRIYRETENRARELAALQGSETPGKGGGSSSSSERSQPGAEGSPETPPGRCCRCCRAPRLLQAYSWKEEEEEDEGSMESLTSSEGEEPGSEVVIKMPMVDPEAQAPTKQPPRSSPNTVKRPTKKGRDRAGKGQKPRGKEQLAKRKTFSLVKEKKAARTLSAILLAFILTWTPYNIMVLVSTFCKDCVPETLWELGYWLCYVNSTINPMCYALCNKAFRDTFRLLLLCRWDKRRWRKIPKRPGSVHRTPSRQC
Method in brief: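 Compounds were tested at 15 concentrations in three independent runs. Dye-loaded CHRM1-CHO cells were exposed 5 min at room temperature before stimulation by acetylcholine added at 50nM. Intracellular calcium was read kinetically on FDSS for 3 min.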

[14] = biological target: Muscarinic acetylcholine receptor M1 (Homo sapiens) (UniProt P11229); assay: Cholinergic receptor muscarinic 1 (CHRM1) small molecule agonists, cell-based qHTS assay (AID 1963589); note: nearly all actives have a fitted effect of over 35% in size
Method in brief: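 Agonist-mode calcium-flux screen: compounds at 15 concentrations, three independent runs, were pin-transferred onto dye-loaded human CHRM1-CHO cells. Fluorescence was then recorded kinetically every second over minutes.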

[15] = cAMP Responsive Elements (CRE) small molecule agonists, cell-based qHTS assay (AID 1963590)
Method in brief: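 Agonist mode: compound added to CRE-bla HEK 293T cells (2,000/well, 18 h after plating) for 3 h at 37 C/5% CO2. Reporter activity detected via FRET beta-lactamase substrate, 2 h room-temperature loading.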

[16] = cAMP Responsive Elements (CRE) small molecule antagonists, cell-based qHTS assay (AID 1963591; active = well fitted inhibition curve with a large enough effect in the signal ratio in the repeat runs, not every such curve was filed as active; the % refers to the signal ratio)
Method in brief: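 Antagonist mode: compounds are added alongside the adenylyl cyclase activator NKH477 (0.25 uM final) to CRE-bla HEK293T cells for 3 h. LiveBLAzer FRET substrate, 2 h at room temperature, reports bla expression.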

[17] = biological target: Beta-2 adrenergic receptor (Homo sapiens) (UniProt P07550); assay: Adrenergic beta2 receptor (ADRB2) small molecule antagonists, cell-based qHTS assay (AID 1963592); note: series mostly up to about 92 µM; nearly all actives have a fitted effect of over 50% in size
Beta-2 adrenergic receptor (Homo sapiens), sequence (P07550 whole entry, looked up): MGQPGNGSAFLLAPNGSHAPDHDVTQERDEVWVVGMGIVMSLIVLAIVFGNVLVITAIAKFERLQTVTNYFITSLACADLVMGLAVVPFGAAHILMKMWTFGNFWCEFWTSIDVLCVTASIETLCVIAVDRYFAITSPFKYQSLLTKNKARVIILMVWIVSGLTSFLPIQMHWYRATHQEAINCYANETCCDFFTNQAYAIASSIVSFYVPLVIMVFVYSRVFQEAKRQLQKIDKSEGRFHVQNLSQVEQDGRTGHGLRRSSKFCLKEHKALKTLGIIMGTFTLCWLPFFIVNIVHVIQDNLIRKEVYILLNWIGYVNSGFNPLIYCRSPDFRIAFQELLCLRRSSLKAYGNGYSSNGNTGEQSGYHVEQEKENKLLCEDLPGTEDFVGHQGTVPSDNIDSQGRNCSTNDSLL
Method in brief: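 Assay format: CHO-ADRB2 cells, 18-20hr seeding at 37C/5% CO2, then compound plus 1nM isoproterenol agonist mix for 0.5hr RT. Homogeneous time-resolved fluorescence cAMP detection after 1hr, expressed as 665/615 nm ratio.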

[18] = biological target: Beta-2 adrenergic receptor (Homo sapiens) (UniProt P07550); assay: Adrenergic beta2 receptor (ADRB2) small molecule agonists, cell-based qHTS assay (AID 1963593); note: potency is the fitted concentration of half-maximal effect;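 for activation: CHO cells stably overexpressing human ADRB2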
Method in brief: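 CHO cells stably over-expressing ADRB2 were plated overnight at 37C, then dosed with compounds plus a stimulation mix containing 100uM IBMX and 25uM Ro-20-1724 for 0.5hr at room temperature. cAMP was measured by HTRF competition, 1hr.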

[19] = biological target: D(2) dopamine receptor (Homo sapiens) (UniProt P14416); assay: Dopamine D2 receptor (DRD2) small molecule agonists, cell-based qHTS assay (AID 1963594); note: nearly all actives have a fitted effect of over 35% in size
D(2) dopamine receptor (Homo sapiens), sequence (P14416 whole entry, looked up): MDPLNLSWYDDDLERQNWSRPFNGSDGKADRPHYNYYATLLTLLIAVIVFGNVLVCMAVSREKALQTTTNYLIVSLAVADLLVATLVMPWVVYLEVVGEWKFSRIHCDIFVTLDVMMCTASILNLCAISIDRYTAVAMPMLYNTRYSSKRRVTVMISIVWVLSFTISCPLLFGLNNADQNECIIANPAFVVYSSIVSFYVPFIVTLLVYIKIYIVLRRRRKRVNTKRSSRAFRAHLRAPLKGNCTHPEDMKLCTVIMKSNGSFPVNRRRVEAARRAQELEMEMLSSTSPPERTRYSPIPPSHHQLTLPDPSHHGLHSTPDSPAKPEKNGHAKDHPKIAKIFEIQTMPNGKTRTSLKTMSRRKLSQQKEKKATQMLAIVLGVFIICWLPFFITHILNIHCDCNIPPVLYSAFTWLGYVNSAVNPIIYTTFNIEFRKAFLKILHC
Method in brief: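 cAMP accumulation in DRD2-HEK293 cells measured by HTRF after 1 h detection; compounds added 10 min before NKH477 (200nM […]) forskolin-analogue stimulation, 30 min at room temperature, with Ro20-1724 present at 0.1 mM final.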

[20] = biological target: D(2) dopamine receptor (Homo sapiens) (UniProt P14416); assay: Dopamine D2 receptor (DRD2) small molecule antagonists, cell-based qHTS assay (AID 1963595; active = well fitted inhibition curve with a large enough effect in the signal ratio in the repeat runs, with a control signal flat; the % refers to the signal ratio)
Method in brief: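 In this cell-based antagonist screen, compounds act for 10 min at room temperature before a 30 min challenge with 12 nM quinpirole and 200 nM NKH477. cAMP is quantified by HTRF competition in DRD2-HEK293 cells containing 0.1 mM Ro20-1724.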

Measured: Potency

O[C@@H]1CO[C@H]2[C@@H]1OC[C@@H]2O
inactive: all assays above

CCCCOCCOC(=O)COc1ccc(Cl)cc1Cl
not listed: [12] | [13] | [15] | [16]
inactive: all other assays above

CCCCC/C=C\CCC=O
not listed: [18]
inactive: all other assays above

CCCCCCCCCC(=O)N(C)C
active: [2] 43.9 µM
not listed: [18]
inactive: all other assays above

N#CCC(=O)NN
not listed: [20]
inactive: all other assays above

O=C(Oc1ccccc1)c1ccccc1C(=O)Oc1ccccc1
not listed: [20]
inactive: all other assays above

CCCCOc1ccc(C(=O)CCN2CCCCC2)cc1
active: [13] 10.3 µM | [18] 13.3 µM
not listed: [17]
inactive: all other assays above

CC(=O)Nc1ccc(OCC(O)CNC(C)C)cc1 (stereo not given)
not listed: [17] | [18]
inactive: all other assays above

NS(=O)(=O)c1cc2c(cc1C(F)(F)F)NCNS2(=O)=O
not listed: [18]
inactive: all other assays above

CCN(CC)CCOCCOC(=O)C1(c2ccccc2)CCCC1
active: [13] 0.13 µM
inactive: all other assays above

CN(C)CCN(Cc1ccsc1)c1ccccn1
not listed: [17]
inactive: all other assays above

C[C@@H]1O[C@@H](O[C@@H]2[C@@H](O)[C@H](OCCc3ccc(O)c(O)c3)O[C@H](CO[C@@H]3O[C@H](CO)[C@@H](O)[C@H](O)[C@H]3O)[C@H]2OC(=O)/C=C/c2ccc(O)c(O)c2)[C@H](O)[C@H](O)[C@H]1O
not listed: [17] | [18] | [19]
inactive: all other assays above

CC(=O)N[C@@H](CCC(N)=O)C(=O)O
not listed: [18] | [19]
inactive: all other assays above

CC(C)CCCCCCOC(=O)CCCCC(=O)OCCCCCCC(C)C
not listed: [17] | [19]
inactive: all other assays above
